# PubChem BioAssay (NCATS)
# Records with an inconclusive call do not appear. Activity calls are given as the source filed them. Calls come from the whole dose curve; as a rule, active = well fitted curve in the direction sought with a large enough effect; inconclusive = small, poorly fitted or top-dose-only effect, or another doubt; inactive = no such curve, though single readings can be large or run the other way.
# Experiment: KB-8-5-11 P-gp reporter qHTS against the NCATS DSHEA and TCM libraries (AID 1919977); for activity change, negative = inhibition: 0% is about no effect
# Details: KB-8-5-11 cells; series mostly up to 26.1 µM; activity change, negative = inhibition: at the top concentration
# Text: Assay Development and Screening Technology Laboratory (ADST)
# National Center for Advancing Translational Sciences (NCATS), Rockville, MD
# National Institute of Health (NIH), Bethesda, Maryland
# Dietary Supplements and Natural Products have minor oversight of their safety and efficacy. We assembled a collection of Dietary Supplements and Natural Products (DSNP) as well as Traditional Chinese Medicinal (TCM) Plant extracts, which were screened against an in vitro panel of assays, including a liver cytochrome p450 enzyme panel, CAR/PXR signaling pathways, and P-gp transporter assays, to assess their activity. This pipeline facilitated the interrogation of Natural Product-Drug Interaction (NaPDI) through prominent metabolizing pathways. In addition, we compared the activity profiles of the DSNP/TCM substances with those of an approved drug collection. Many of the approved drugs have well-annotated mechanisms of action (MOA) while the MOAs for most of the DSNP and TCM samples remain unknown. Based on the premise that compounds with similar activity profiles tend to share similar targets or MOA, we clustered the library activity profiles to identify overlap with the NCATS Pharmaceutical Collection to predict the MOAs of the DSNP/TCM substances. Overall, we highlight four significant bioactivity profiles (measured by p-values) as examples of this prediction. To assess broad cytotoxicity, we employed screening against a HepG2 cell line. In addition, transporter-mediated drug interactions are utilized in the characterization of DDIs using a P-glycoprotein (P-gp) assays. To profile potential P-gp activity, a differential cell viability was measured against two cell lines: a parental KB-3-1 human cervical adenocarcinoma cell line and the drug-resistant subline KB-8-5-11 that overexpresses P-gp.
# To this end, we profiled both collections for potential CAR and/or PXR activity, employing a previously published 1536-well qHTS assay.
# [1] Lee TD, et al. A High-Throughput Screen of a Library of Therapeutics Identifies Cytotoxic Substrates of P-glycoprotein. Mol Pharmacol. Nov 2019;96(5):629-640. doi:10.1124/mol.119.115964
# PROTOCOL TABLE (as described by Inglese J, Shamu CE and Guy RK. 2007)
# SEQUENCE No. (e.g., 1, 2, 3, etc.); PARAMETER (e.g., Cells, Incubation, Reagent, etc.); VALUE; DESCRIPTION.
# 1; Cells; 5 uL; KB-8-5-11 cells, white solid-bottom tissue treated Greiner plate.
# 2; Incubation; 4 hrs; 37C, 95% humidity, 5% CO2.
# 3; Compounds and control; 23 nL; Kalypsis pin tool (Wako USA) equipped with a 1536-well pin head to transfer to the assay plates.
# 4; Incubation; 72 hrs; 37C, 95% humidity, 5% CO2.
# 5; Reagent; 2.5 uL; CellTiter-Glo.
# 6; Centrifuge; 1000 RPM; 15 seconds.
# 7; Incubation; 30 min; room temperature.
# 8; Read; Luminescence; ViewLux plate reader.
# NOTES (numbers refer to Sequence numbers above)
# 1. P-gp-overexpressing subline KB-8-5-11 were maintained in DMEM (Thermofisher catalog #11965) with 10% FBS and 1% penicillin/streptomycin at 37C in 5% CO2. For KB-8-5-11 cells, colchicine was added to the medium at a concentration of 100 ng/ml (after initial cell attachment). For the screen, assay medium was identical to culture medium except for KB-8-5-11, where colchicine was excluded from the medium. Briefly, 5 uL of cells at 1 x 10^5 cells/mL (500 cells/well) were dispensed into a 1536-well white solid-bottom tissue treated plate (Greiner Bio-One) using a Multidrop Combi dispenser.
# 2. Plates were incubated at 37C, 95% humidity, 5% CO2 for ~4 hours to allow for cell attachment.
# 3. Compounds and intraplate control (Bortezomib; final concentration range 228 pM - 7.5 uM) were transferred (16 nL) via pintool (Wako Automation), for a final concentration of 15.6 nM - 30.0 uM (most substances).
# 4. Plates were incubated for ~72 hours at 37C, 95% humidity, 5% CO2.
# 5. Plates were then dispensed with 2.5 uL of CellTiter-Glo.
# 6. The assay plates were centrifuged for 15 seconds at 1,000 RPM's.
# 7. The plates were incubated for 30-minute at room temperature.
# 8. […]
# Potency is the fitted concentration of half-maximal effect.
Compound,"activity change, negative = inhibition",Potency
CC/C=C\C/C=C\C/C=C\CCCCCCCC(=O)O,4.61% (inactive),–
CCCCCCCC/C=C\CCCCCCCCCCCCCC(=O)O,-0.537% (inactive),–
C=C[C@H]1CN2CCc3c([nH]c4ccccc34)[C@H]2C[C@@H]1/C(=C\OC)C(=O)OC,–,22.4 µM (active)
O=c1cc(-c2ccc(O)cc2)oc2cc(O[C@H]3OC(CO)C(O)C(O)C3O)cc(O)c12 (stereo not given in full),5.73% (inactive),–
OCC=Cc1ccccc1,-10% (inactive),–
N#CC(O[C@@H]1O[C@H](CO[C@@H]2O[C@H](CO)[C@@H](O)[C@H](O)[C@H]2O)[C@@H](O)[C@H](O)[C@H]1O)c1ccccc1 (stereo not given in full),-0.83% (inactive),–
COc1cc2c(cc1O)C[C@H]1c3c(cc(OC)c(O)c3-2)CCN1C,-20.2% (inactive),–
CC1(C)CC[C@]2(C(=O)O)CC[C@]3(C)C(=CCC4[C@@]5(C)CC[C@H](O)[C@@](C)(CO)C5CC[C@]43C)[C@H]2C1 (stereo not given in full),-3.82% (inactive),–
O=C(O)CC(O)(C(=O)O)C(O)C(=O)O (stereo not given),-14% (inactive),–
CC(C)(O)[C@@H]1CC[C@](C)([C@H]2[C@@H](O)C[C@@]3(C)[C@@H]4C[C@H](O)[C@H]5C(C)(C)[C@@H](O[C@@H]6OC[C@@H](O)[C@H](O)[C@H]6O[C@@H]6O[C@H](CO)[C@@H](O)[C@H](O)[C@H]6O)CC[C@@]56C[C@@]46CC[C@]23C)O1,3.12% (inactive),–
CCCCC/C=C/C(=O)CCc1ccc(O)c(OC)c1,-26.8% (inactive),–
CC[C@H](CC[C@@H](C)[C@H]1CCC2C3CCC4C[C@@H](O)CC[C@]4(C)C3CC[C@@]21C)C(C)C (stereo not given in full),2.04% (inactive),–
Cc1c(C)c2c(c(C)c1O)CC[C@@](C)(CCC[C@H](C)CCC[C@H](C)CCCC(C)C)O2,0.0638% (inactive),–
C=CCc1ccc(OC)c(OC)c1,-4.97% (inactive),–
C=C1[C@H]2CC[C@H](C(=O)O)[C@@]23CC[C@H](C3)C1(C)C,-0.687% (inactive),–
O=C(OC[C@H]1O[C@@H](OC(=O)c2cc(O)c(O)c(O)c2)[C@H](OC(=O)c2cc(O)c(O)c(O)c2)[C@@H](OC(=O)c2cc(O)c(O)c(O)c2)[C@@H]1O)c1cc(O)c(O)c(O)c1,3.96% [at 14.4 µM] (inactive),–
CC/C=C\C/C=C\C/C=C\C/C=C\C/C=C\CCCC(=O)O,3.47% (inactive),–
C=C1CC[C@H](O)CC1=C/C=C1\CCC[C@]2(C)[C@@H]([C@H](C)/C=C/[C@H](C)C(C)C)CC[C@@H]12,-8.65% (inactive),–
OC[C@H]1O[C@@H](OC[C@H]2O[C@@H](OC/C=C/c3ccccc3)[C@H](O)[C@@H](O)[C@@H]2O)[C@@H](O)[C@@H]1O,1.2% [at 14.4 µM] (inactive),–
CCCCCCCCCCCCCCCCCCCCCCCCCCCCCCO,8.26% [at 3.26 µM] (inactive),–

Compound,"activity change, negative = inhibition",Potency
NC(Cc1c[nH]c2ccccc12)C(=O)O (stereo not given),5.99% (inactive),–
C[C@@H]1OC(O[C@H]2[C@H](O)[C@@H](O)[C@H](OC[C@H]3O[C@@H](OC(=O)[C@]45CCC(C)(C)C[C@@H]4C4=CCC6[C@@]7(C)CC[C@H](OC8OC[C@H](O)[C@H](O)[C@H]8OC8O[C@@H](C)[C@H](O)[C@@H](O)[C@H]8O)[C@@](C)(CO)C7CC[C@@]6(C)[C@]4(C)CC5)[C@H](O)[C@@H](O)[C@@H]3O)O[C@@H]2CO)[C@H](O)[C@H](O)[C@H]1O (stereo not given in full),-3.17% (inactive),–
C=C1CC/C=C(/C)CC[C@@H]2[C@@H]1CC2(C)C,2.09% (inactive),–
C[C@@H]1O[C@@H](OC[C@H]2OC(Oc3c(-c4ccc(O)c(O)c4)oc4cc(O)cc(O)c4c3=O)[C@H](O)[C@@H](O)[C@@H]2O)[C@H](O)[C@H](O)[C@H]1O (stereo not given in full),-2.6% (inactive),–
O=c1c(O[C@@H]2O[C@H](CO)[C@H](O)[C@H](O)[C@H]2O)c(-c2ccc(O)c(O)c2)oc2cc(O)cc(O)c12,11% (inactive),–
CCCCCC/C=C\CCCCCCCC(=O)O,-2.46% (inactive),–
COC1=CC(=O)O[C@@H](/C=C/c2ccc3c(c2)OCO3)C1,-5.24% (inactive),–
CC(C)=CCC[C@](C)(O[C@@H]1O[C@H](CO)[C@@H](O)[C@H](O)[C@H]1O)[C@H]1CC[C@]2(C)[C@@H]1[C@H](O)C[C@@H]1[C@@]3(C)CC[C@H](O)C(C)(C)[C@@H]3[C@@H](O[C@@H]3O[C@H](CO)[C@@H](O)[C@H](O)[C@H]3O[C@@H]3O[C@@H](C)[C@H](O)[C@@H](O)[C@H]3O)C[C@]12C,5.66% (inactive),–
CC(C)=CCCC(C)(OC1OC(COC2OC(CO)C(O)C2O)C(O)C(O)C1O)C1CCC2(C)C1C(O)CC1C3(C)CCC(OC4OC(CO)C(O)C(O)C4OC4OC(CO)C(O)C(O)C4O)C(C)(C)C3CCC12C (stereo not given),-1.88% (inactive),–
C=C(C)[C@H]1CC=C(C)C(=O)C1,5.78% (inactive),–
CC/C=C\C/C=C\C/C=C\C/C=C\C/C=C\C/C=C\CCC(=O)O,11.9% (inactive),–
COC(=O)C1=CO[C@@H](C)[C@H]2CN3CCc4c([nH]c5ccccc45)[C@@H]3C[C@H]12,-15.4% (inactive),–
C[S+](CC[C@H](N)C(=O)O)C[C@H]1O[C@@H](n2cnc3c(N)ncnc32)[C@H](O)[C@@H]1O (stereo not given in full),5.77% (inactive),–
CCCCCC/C=C/CCCCCCCCCC(=O)O,-2.31% (inactive),–
COc1cc2c(cc1O)CC1c3c(cc(O)c(OC)c3-2)CCN1C (stereo not given),-14.1% (inactive),–
CC(C)=CCC[C@](C)(O[C@@H]1O[C@H](CO)[C@@H](O)[C@H](O)[C@H]1O)[C@H]1CC[C@]2(C)[C@@H]1[C@H](O)C[C@@H]1[C@@]3(C)CC[C@H](O[C@@H]4O[C@H](CO)[C@@H](O)[C@H](O)[C@H]4O[C@@H]4O[C@H](CO)[C@@H](O)[C@H](O)[C@H]4O)C(C)(C)[C@@H]3CC[C@]12C,7.73% (inactive),–
C=CC(C)(CCC=C(C)C)OC(C)=O (stereo not given),-9.62% [at 44.5 µM] (inactive),–
C=C1C[C@@]23CC[C@H]4[C@@](C)(CCC[C@@]4(C)C(=O)O[C@@H]4O[C@H](CO)[C@@H](O)[C@H](O)[C@H]4O[C@@H]4O[C@H](CO)[C@@H](O)[C@H](O)[C@H]4O)[C@@H]2CC[C@]1(O[C@@H]1O[C@H](CO)[C@@H](O)[C@H](O)[C@H]1O[C@@H]1O[C@H](CO)[C@@H](O)[C@H](O)[C@H]1O)C3,-1.06% (inactive),–
CCCCCCCCCCCCCC(=O)O,3.2% (inactive),–
CCCCCCCC/C=C/CCCCCCCCCC(=O)O,-0.37% (inactive),–
